About 2,000 (36%) of roughly 5,500 compounds were called active. Roughly 18% stayed inconclusive and do not appear here. Rule as the data show it: active = normalized growth mostly below about 0.91 (no sharp cut-off); inconclusive = no clear call, values can overlap the other calls; inactive = mostly above about 0.92. Some of the results follow.
Test: chemical genetic growth profiling, strain panel (AID 1159580);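 also: tested at 20 µM; growth read once vehicle control cultures reached saturation at 30 °C; 1 = growth at the plate median or of vehicle wells; lower values mean less growth of the strain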
Conditions: S. cerevisiae deletion strains, growth OD
[1] = locus YAR019C, strain CDC15, stronger effect = lower value
[2] = locus YBL105C, strain PKC1, stronger effect = lower value
[3] = locus YBR135W, strain CKS1, stronger effect = lower value
[4] = locus YBR136W, strain MEC1, stronger effect = lower value
[5] = locus YBR160W, strain CDC28, stronger effect = lower value
[6] = locus YDL017W, strain CDC7, stronger effect = lower value
[7] = locus YDL028C, strain MPS1, stronger effect = lower value
[8] = locus YDL101C, strain DUN1, stronger effect = lower value
[9] = locus YDL108W, strain KIN28, stronger effect = lower value
[10] = locus YDL132W, strain cdc53, stronger effect = lower value
[11] = locus YDL214C, strain PRR2, stronger effect = lower value
[12] = locus YDR052C, strain DBF4, stronger effect = lower value
[13] = locus YDR054C, strain cdc34, stronger effect = lower value
[14] = locus YDR226W, strain ADK1, stronger effect = lower value
[15] = locus YDR477W, strain SNF1, stronger effect = lower value
[16] = locus YER123W, strain YCK3, stronger effect = lower value
[17] = locus YER133W, strain GLC7, stronger effect = lower value
[18] = locus YFL009W, strain cdc4, stronger effect = lower value
[19] = locus YFL029C, strain CAK1, stronger effect = lower value
[20] = locus YFR003C, strain YPI1, stronger effect = lower value
[21] = locus YFR019W, strain FAB1, stronger effect = lower value
[22] = locus YFR028C, strain CDC14, stronger effect = lower value
[23] = locus YGR040W, strain KSS1, stronger effect = lower value
[24] = locus YGR052W, strain FMP48, stronger effect = lower value
[25] = locus YGR092W, strain DBF2, stronger effect = lower value
[26] = locus YHR030C, strain SLT2, stronger effect = lower value
[27] = locus YHR079C, strain IRE1, stronger effect = lower value
[28] = locus YHR082C, strain KSP1, stronger effect = lower value
[29] = locus YHR205W, strain SCH9, stronger effect = lower value
[30] = locus YIL147C, strain SLN1, stronger effect = lower value
[31] = locus YJL095W, strain BCK1, stronger effect = lower value
[32] = locus YJL128C, strain PBS2, stronger effect = lower value
[33] = locus YJL157C, strain FAR1, stronger effect = lower value
[34] = locus YJR016C, strain ILV3, stronger effect = lower value
[35] = locus YJR066W, strain TOR1 (second series), stronger effect = lower value
[36] = locus YJR066W, strain TOR1, stronger effect = lower value
[37] = locus YKL048C, strain ELM1, stronger effect = lower value
[38] = locus YKL067W, strain YNK1, stronger effect = lower value
[39] = locus YKL101W, strain HSL1, stronger effect = lower value
[40] = locus YKL193C, strain SDS22, stronger effect = lower value
[41] = locus YKL203C, strain TOR2, stronger effect = lower value
[42] = locus YLR113W, strain HOG1, stronger effect = lower value
[43] = locus YLR133W, strain CKI1, stronger effect = lower value
[44] = locus YLR403W, strain SFP1, stronger effect = lower value
[45] = locus YML070W, strain DAK1, stronger effect = lower value
[46] = locus YMR001C, strain CDC5, stronger effect = lower value
[47] = locus YMR205C, strain PFK2 (second series), stronger effect = lower value
[48] = locus YMR277W, strain FCP1, stronger effect = lower value
[49] = locus YNL006W, strain LST8, stronger effect = lower value
[50] = locus YNL020C, strain ARK1, stronger effect = lower value
[51] = locus YNL161W, strain CBK1, stronger effect = lower value
[52] = locus YNL183C, strain NPR1, stronger effect = lower value
[53] = locus YNL207W, strain RIO2, stronger effect = lower value
[54] = locus YNL222W, strain SSU72, stronger effect = lower value
[55] = locus YNL307C, strain MCK1 (second series), stronger effect = lower value
[56] = locus YOL078W, strain AVO1, stronger effect = lower value
[57] = locus YOL136C, strain PFK27, stronger effect = lower value
[58] = locus YOR061W, strain CKA2, stronger effect = lower value
[59] = locus YOR119C, strain RIO1, stronger effect = lower value
[60] = locus YOR231W, strain MKK1, stronger effect = lower value
[61] = locus YOR329C, strain SCD5, stronger effect = lower value
[62] = locus YPL031C, strain PHO85, stronger effect = lower value
[63] = locus YPL153C, strain RAD53, stronger effect = lower value
[64] = locus YPL204W, strain HRR25, stronger effect = lower value
[65] = locus YPL209C, strain IPL1, stronger effect = lower value
[66] = locus YPL256C, strain CLN2, stronger effect = lower value
[67] = locus YPR025C, strain CCL1, stronger effect = lower value
[68] = locus YPR106W, strain ISR1, stronger effect = lower value
[69] = locus YPR111W, strain DBF20, stronger effect = lower value
[70] = strain NNK1, stronger effect = lower value
[71] = strain TSCII, stronger effect = lower value

Measured: normalized growth

COc1ccc(-n2nc(C(F)(F)F)cc2-c2ccc(Cl)cc2)cc1
inactive: locus YAL040C, strain CLN3, stronger effect = lower value 1.09 | locus YCL061C, strain MRC1 (second series), stronger effect = lower value 1.01 | locus YDR363W, strain ESC2, stronger effect = lower value 1.02 | locus YER002W, strain NOP16, stronger effect = lower value 1.03 | locus YGR078C, strain PAC10, stronger effect = lower value 1.01 | locus YMR263W, strain SAP30, stronger effect = lower value 1 | locus YMR307W, strain GAS1, stronger effect = lower value 1.01 | locus YNL175C, strain NOP13, stronger effect = lower value 1.02 | locus YNL197C, strain WHI3, stronger effect = lower value 1.02 | locus YNL224C, strain SQS1, stronger effect = lower value 0.998 | locus YNL322C, strain KRE1, stronger effect = lower value 1.02 | locus YOR083W, strain WHI5 (second series), stronger effect = lower value 1.02 | locus YPL055C, strain LGE1, stronger effect = lower value 1.02 | locus YPL241C, strain CIN2, stronger effect = lower value 1

COc1ccc(-c2cc(NS(=O)(=O)c3cccc(F)c3)n(-c3ccc(Cl)c(Cl)c3)n2)cc1
active: [26] 0.635 | [42] 0.811 | [66] 0.828
inactive: [1] 0.961 | [2] 0.971 | [3] 0.977 | [4] 0.965 | [5] 0.963 | [6] 0.97 | [7] 0.945 | [8] 0.979 | [9] 0.975 | [10] 0.977 | [11] 0.92 | [12] 0.984 | [13] 0.966 | [14] 0.961 | [15] 0.903 | [16] 0.908 | [17] 0.94 | [18] 0.947 | [19] 0.961 | [20] 0.98 | [21] 0.931 | [22] 0.965 | [23] 0.894 | [24] 0.954 | [25] 0.838 | [27] 0.888 | [28] 0.873 | [29] 0.856 | [30] 0.959 | [31] 0.888 | [32] 0.921 | [33] 0.939 | [34] 0.972 | [35] 0.922 | [36] 0.87 | [37] 0.929 | [38] 0.91 | [39] 0.87 | [40] 0.968 | [41] 0.995 | [43] 0.912 | [44] 0.924 | [45] 0.906 | [46] 0.956 | [47] 0.937 | [48] 0.947 | [49] 0.966 | [50] 0.89 | [51] 0.971 | [52] 0.956 | [53] 0.973 | [54] 0.958 | [55] 0.839 | [56] 0.976 | [57] 0.887 | [58] 0.87 | [59] 0.944 | [60] 0.873 | [61] 0.967 | [62] 0.913 | [63] 0.915 | [64] 0.905 | [65] 0.97 | [67] 0.966 | [68] 0.963 | [69] 0.942 | [70] 0.961 | [71] 0.962

O=S(=O)(Nc1ccc(-n2nc(C(F)(F)F)cc2-c2cccs2)cc1)c1ccc(F)cc1
inactive: [1] 0.993 | [2] 0.979 | [3] 0.997 | [4] 0.991 | [5] 0.998 | [6] 0.99 | [7] 0.995 | [8] 0.993 | [9] 1 | [10] 0.989 | [11] 0.986 | [12] 0.98 | [13] 0.982 | [14] 0.996 | [15] 0.991 | [16] 0.979 | [17] 0.973 | [18] 0.991 | [19] 0.994 | [20] 0.99 | [21] 0.985 | [22] 0.997 | [23] 0.987 | [24] 1.04 | [25] 0.99 | [26] 1.01 | [27] 0.993 | [28] 1.06 | [29] 0.983 | [30] 0.99 | [31] 1.04 | [32] 0.951 | [33] 0.979 | [34] 0.999 | [35] 0.956 | [36] 1.04 | [37] 0.991 | [38] 0.991 | [39] 0.995 | [40] 0.986 | [41] 1.04 | [42] 0.938 | [43] 0.983 | [44] 0.972 | [45] 0.992 | [46] 0.989 | [47] 0.995 | [48] 0.992 | [49] 0.991 | [50] 0.987 | [51] 0.989 | [52] 1.02 | [53] 0.993 | [54] 0.99 | [55] 0.996 | [56] 0.994 | [57] 0.973 | [58] 0.998 | [59] 1.05 | [60] 0.974 | [61] 0.988 | [62] 0.986 | [63] 0.997 | [64] 0.966 | [65] 0.988 | [66] 0.94 | [67] 0.993 | [68] 0.978 | [69] 0.974 | [70] 0.975 | [71] 0.995

Reference: PubChem BioAssay AID1159580 (chemical genetic matrix, 2015)
